Where “and” joins values, the source holds several entries; their conditions need not be identical. Equal values may be shown once. A structure can be active in one record and inactive in another. Calls of active or inactive are those of the source. Rule for the calls: active = hit-call score of the fitted dose curve at least 0.9, where 1 is the maximum; inactive = score below 0.9.
Experiment: ATG_CMV_CIS: Attagene CIS-FACTORIAL HepG2 Assay for human CMV (Internal Marker) (AID 2282928);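 note: endpoint acts as a background internal control marker rather than a target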
Settings: HepG2 CMV promoter reporter, transcription factor profiling; actives raise or lower the signal
Procedure: ATG_CIS is a cell-based, multiplexed-readout assay that uses HepG2, a human liver cell line, with measurements taken at 24 hours after chemical dosing in a 24-well plate.ATG_CMV_CIS is one of 52 assay component(s) measured or calculated from the ATG_CIS assay. It is designed to make measurements of mRNA induction, a form of inducible reporter, as detected with fluorescence intensity signals by Reverse transcription polymerase chain reaction (RT-PCR) and Capillary electrophoresis technology.Data from the assay component ATG_CMV_CIS was analyzed into 1 assay endpoint. This assay endpoint, ATG_CMV_CIS, was analyzed with bidirectional fitting relative to DMSO as the negative control and baseline of activity. Using a type of inducible reporter, measures of mRNA for gain or loss-of-signal activity can be used to understand the background control at the transcription factor-level as they relate to the gene . Furthermore, this assay endpoint can be referred to as a secondary readout, because this assay has produced multiple assay endpoints where this one serves a background control function. To generalize the intended target to other relatable targets, this assay endpoint is annotated to the background measurement intended target family, where the subfamily is internal marker.
Human liver HepG2 cells are transiently transfected with multiple reporter transcription units (MRTUs) in 6-well plates using FuGene 6 reagent (Roche; 3 ml FuGene/1 mg DNA). The MRTU constructs are regulated by a cis-regulating element (promoter). […] A major difference between the CIS and TRANS system is that in CIS activities of endogenous TFs are measured, whereas the TRANS assay evaluates changes in activities of exogenous, chimeric NR-Gal4 proteins. […] At the end of 24 hour incubation, total RNA was isolated using TriZol reagent (Invitrogen). The isolated RNA is then reverse-transcribed using oligo(dT) primer and Mo-MLV reverse transcriptase (Invitrogen) with DNAse I (Ambion) treatment for 30 min. The one-tenth of the produced cDNA was amplified by PCR using Taq DNA polymerase (Invitrogen) and two reporter sequence-specific primers. The PCR products were fluorescently labeled by primer extension with 6-arboxyfluorescein (6-FAM) 5'-labeled reporter sequence-specific primer (2 min at 95 C, 20 s at 68 C and 10 min at 72 C) and these products were digested with 5U of HpaI (New England Biolabs) for 2h at 37 C. The fragments were purified using Qiaquick PCR columns (Qiagen), analyzed on an ABI 3130xL genetic analyzer (Applied Biosystems) with peak positions identified by using a set of X-rhodamine (ROX)-labeled MapMarker1000 molecular weight standards (BioVentures). The raw capillary electrophoresis data was processed using Attagraph software (Attagene).

SMILES	AC50	outcome
OCCC(F)(F)C(F)(F)C(F)(F)C(F)(F)C(F)(F)C(F)(F)F	145 µM (active)	inactive
OCCC(F)(F)C(F)(F)C(F)(F)C(F)(F)C(F)(F)C(F)(F)C(F)(F)C(F)(F)F	–	inactive
Cc1cc(C)c(O)c(C)c1	100 µM (active)	–
CCCCC[C@H](O)CC(=O)CCc1ccc(O)c(OC)c1	–	inactive
CC1=C(/C=C/C(C)=C/C=C/C(C)=C/C(=O)O)C(C)(C)CCC1	75.8 µM (active)	inactive
Cc1ccc(S(=O)(=O)O)c(C)c1	–	inactive
CCOC(=O)CC(O)(CC(=O)OCC)C(=O)OCC	–	inactive
O=C(O)Cc1cc(I)c(Oc2cc(I)c(O)c(I)c2)c(I)c1	22.4 µM (active) and 16.7 µM (active)	–
Nc1cccc2c(N)cccc12	–	inactive
C=C(C)C(=O)OCCC(F)(F)C(F)(F)C(F)(F)C(F)(F)C(F)(F)C(F)(F)F	–	inactive
Cc1cc(CCN2CCN(c3nsc4ccccc34)CC2)cc2c1NC(=O)CC2(C)C	–	inactive
CCCCCCCCC(=O)O	–	inactive
CCCCCCCCCCCCN1CCCC1=O	–	inactive
Cc1oc(-c2ccccc2)nc1CCOc1ccc(C[C@H](Nc2ccccc2C(=O)c2ccccc2)C(=O)O)cc1	–	inactive
CCCCC(CC)COC(=O)CCCCC(=O)OCC(CC)CCCC (stereo not given)	–	inactive
CCCOc1sc(C(=O)N2CCC(c3cc(CN)ccc3F)CC2)c(C)c1Br	–	inactive
CC(=O)CC(C)(C)O	–	inactive

SMILES	AC50	outcome
CC[C@H](C)[C@@H](C(=O)O)n1sc2ccccc2c1=O	–	inactive
COCC(C)O (stereo not given)	–	inactive
CCCCCCCCCCCCc1ccccc1S(=O)(=O)O	–	inactive
CC(C)(C)c1cc(C(C)(C)C)c(O)c(C(C)(C)C)c1	74.9 µM (active)	inactive
CC(C)CCCCCCOC(=O)CCCCC(=O)OCCCCCCC(C)C	–	inactive
CC(C)(C)CC(C)(C)c1ccc(O)c(-n2nc3ccccc3n2)c1	61.4 µM (active)	–
NC(=O)N1C(=O)C(C(=O)c2cc(Cl)cs2)c2cc(F)c(Cl)cc21 (stereo not given)	–	inactive
O=C1OC2(c3ccccc31)c1cc(Br)c(O)c(Br)c1Oc1c2cc(Br)c(O)c1Br	93 µM (active)	inactive
OC1CCCCC1	–	inactive
CCc1nn(C2CCCCC2)c2cc(C3(C#N)CCC(C(=O)O)CC3)ccc12 (stereo not given)	–	inactive
c1ccc2c(c1)Cc1ccccc1-2	–	inactive
NC(=O)N(O)[C@@H]1C=C[C@H](Oc2cccc(Oc3ccc(F)cc3)c2)C1	7.56 µM (active)	–
CCC(=C(c1ccc(O)cc1)c1ccc(OCCN(C)C)cc1)c1ccccc1	5.22 µM (active) and 7.1 µM (active)	inactive
CCCOC(=O)c1ccc(O)cc1	121 µM (active)	inactive
O=C(/C=C/c1ccc(O)cc1)CC(=O)/C=C/c1ccc(O)cc1	77.7 µM (active)	–
CCCCC(CC)COC(=O)CCCCC(=O)OCc1ccccc1 (stereo not given)	–	inactive
COCC(C)OCC(C)O (stereo not given)	–	inactive

From PubChem BioAssay (EPA / NIEHS)
